Assay [1] can be described thus: qHTS assay to identify small molecule antagonists of the thyroid receptor (TR) signaling pathway - cell viability counter screen (AID 743064). Further: nearly all actives have a fitted effect of over 50% in size. The gist of the method: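 GH3.TRE-Luc cells, 4 h pre-plating; cpd + T3 1 nM final; 37 °C 23.5 h; CellTiter-Fluor 30 min; fluorescence read.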
(qHTS replaces the single test concentration by a dilution series.)

The nature of assay [2]: qHTS assay to identify small molecule antagonists of the thyroid receptor (TR) signaling pathway (AID 743065). Further: nearly all actives have a fitted effect of over 55% in size. Further: potency means the concentration at half of the fitted maximal effect. The gist of the method: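 GH3.TRE-Luc rat pituitary cells carrying two TR response elements driving luciferase were plated for 4 h, given compound plus 1 nM T3 (final), and incubated 23.5 h at 37 C. ONE-Glo luminescence measured reporter inhibition; CellTiter-Fluor fluorescence tracked cytotoxicity.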

The subject of assay [3] is thyroid hormone receptor (rat, GH3 cells). Kind of assay: qHTS assay to identify small molecule agonists of the thyroid receptor (TR) signaling pathway (AID 743066; calls by dose curve).
The target of assay [4] is Estrogen receptor (Homo sapiens) (UniProt P03372). Kind of assay: qHTS assay to identify small molecule antagonists of the estrogen receptor alpha (ER-alpha) signaling pathway (AID 743069; active means well fitted curve in the direction sought with a large enough effect in the signal ratio in the repeat runs, not every such curve was filed as active; the % refers to the signal ratio). The gist of the method:
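HEK293 cells stably carrying an ER-alpha-UAS-bla beta-lactamase reporter were pre-cultured overnight in 2% charcoal-stripped FBS medium. Test compounds in DMSO were added together with 17beta-estradiol for 18 hr at 37C. Read-out was fluorescence after 2 hr with LiveBLAzer B/G FRET substrate at room temperature.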

Assay [5] can be described thus: qHTS assay to identify small molecule antagonists of the estrogen receptor alpha (ER-alpha) signaling pathway - cell viability counter screen (AID 743074; calls by dose curve; further: nearly all actives have a fitted effect of over 45% in size).
Assay [6] concerns the target Estrogen receptor (Homo sapiens) (UniProt P03372). Put plainly: qHTS assay to identify small molecule agonists of the estrogen receptor alpha (ER-alpha) signaling pathway (AID 743075; calls by dose curve).
The target is the same in assay [7]. Kind of assay: qHTS assay to identify small molecule agonists of the estrogen receptor alpha (ER-alpha) signaling pathway using the BG1 cell line (AID 743079). Further: nearly all actives have a fitted effect of over 20% in size.
Assay [8] in a line: qHTS assay to identify small molecule antagonists of the estrogen receptor alpha (ER-alpha) signaling pathway using the BG1 cell line (AID 743080; calls by dose curve;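 further: BG1 cells stimulated with 17beta-estradiol alongside compound; nearly all actives have a fitted effect of over 25% in size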; further: potency means the concentration at half of the fitted maximal effect). The gist of the method: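 Luciferase inhibition measured with ONE-Glo after 30 min at RT in BG1Luc4E2 cells given test compounds and 17beta-estradiol for 21.5 h at 37 C; CellTiter-Fluor viability read in the same wells beforehand.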

Assay [9] in a line: qHTS assay to identify small molecule antagonists of the estrogen receptor alpha (ER-alpha) signaling pathway using the BG1 cell line - cell viability counter screen (AID 743081).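 Further: compound given together with 17beta-estradiol as the ER stimulus; series mostly up to about 70 µM; nearly all actives have a fitted effect of over 45% in size.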
A further assay has as its target Aromatase (Homo sapiens) (UniProt P11511). Kind of assay: qHTS assay to identify aromatase inhibitors (AID 743083). Further: series mostly up to about 70 µM; nearly all actives have a fitted effect of over 55% in size.

The text below walks through data of PubChem BioAssay (Tox21).

Structures are written as SMILES. Records with an inconclusive call do not appear. Activity calls are given as the source filed them. Unless noted, the call rests on the fitted dose curve; in most records, active means well fitted curve in the direction sought with a large enough effect in the repeat runs; inconclusive means weak or mixed curves; inactive means no such curve, though single readings can be large; an effect the other way counts as inactive or inconclusive.

Chain of Aromatase (Homo sapiens) (P11511 whole entry, looked up): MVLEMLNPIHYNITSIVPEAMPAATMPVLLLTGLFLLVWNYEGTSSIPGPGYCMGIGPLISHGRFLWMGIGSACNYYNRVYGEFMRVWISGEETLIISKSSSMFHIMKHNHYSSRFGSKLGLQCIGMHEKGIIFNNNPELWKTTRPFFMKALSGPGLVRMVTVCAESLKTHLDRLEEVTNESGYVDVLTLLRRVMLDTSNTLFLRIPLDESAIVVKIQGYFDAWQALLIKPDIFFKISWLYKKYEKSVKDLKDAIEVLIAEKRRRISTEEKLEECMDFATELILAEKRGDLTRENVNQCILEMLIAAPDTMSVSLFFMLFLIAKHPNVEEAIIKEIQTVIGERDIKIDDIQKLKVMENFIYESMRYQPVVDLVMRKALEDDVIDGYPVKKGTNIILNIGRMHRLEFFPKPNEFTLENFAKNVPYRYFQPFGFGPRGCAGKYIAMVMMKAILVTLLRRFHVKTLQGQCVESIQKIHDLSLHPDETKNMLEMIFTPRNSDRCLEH
Chain of Estrogen receptor (Homo sapiens) (P03372 whole entry, looked up): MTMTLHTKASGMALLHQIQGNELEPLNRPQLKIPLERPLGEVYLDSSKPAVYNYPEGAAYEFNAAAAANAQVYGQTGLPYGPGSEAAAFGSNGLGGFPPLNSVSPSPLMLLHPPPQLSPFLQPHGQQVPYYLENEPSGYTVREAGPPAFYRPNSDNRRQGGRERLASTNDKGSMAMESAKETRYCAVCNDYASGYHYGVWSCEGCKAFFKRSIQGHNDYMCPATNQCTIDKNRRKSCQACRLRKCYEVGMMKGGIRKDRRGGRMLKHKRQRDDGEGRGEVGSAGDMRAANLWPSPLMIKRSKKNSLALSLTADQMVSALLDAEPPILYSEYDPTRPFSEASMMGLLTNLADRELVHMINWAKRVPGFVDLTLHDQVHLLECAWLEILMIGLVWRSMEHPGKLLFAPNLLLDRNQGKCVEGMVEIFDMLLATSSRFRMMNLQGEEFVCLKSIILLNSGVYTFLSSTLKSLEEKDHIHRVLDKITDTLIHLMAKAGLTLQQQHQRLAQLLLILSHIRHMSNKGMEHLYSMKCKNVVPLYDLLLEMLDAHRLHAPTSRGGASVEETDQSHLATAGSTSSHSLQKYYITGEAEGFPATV

As for `CCCCN(CC)C(=O)SCCC`, the Potency entry in [1], in assay [2], in assay [4], in [5], in assay [6] and in [7] was “inactive” in each case. Moreover, the Potency entry (in assay [8]; with Aromatase (Homo sapiens)) was “inactive” each time. Moreover, the compound was called inactive in assay [3] and in assay [9].
In the case of `ClCc1cccnc1`, the Potency entry in assay [1], in assay [2], in [4], in [5], in assay [6] and in assay [7] was “inactive” in each case. The Potency entry (in assay [8]; in the assay with Aromatase (Homo sapiens)) was “inactive” in each case. Moreover, the compound was called inactive in assay [3] and in assay [9].
For `c1ccc2c(c1)oc1ccccc12`, the Potency result in assay [1], in assay [2] and in [5] was “inactive” each time. Also, the call in assay [3] and in [9] was inactive.
In the case of `c1cc2c3c(cccc3c1)CC2`, the Potency result in assay [1], in [2], in assay [4], in assay [5], in assay [6] and in assay [7] was “inactive” throughout. Also, the Potency result (in assay [8]; in the assay with Aromatase (Homo sapiens)) was “inactive” throughout. For the same compound, the outcome in [3] and in assay [9] was inactive.
For `Nc1ccccc1C(=O)O`, the Potency result in assay [1], in [2], in assay [4], in [5], in [6] and in assay [7] was “inactive” throughout. In addition, the Potency entry (in [8]; with Aromatase (Homo sapiens)) was “inactive” throughout. For the same compound, the result in [3] and in [9] was inactive.
As for `CN(C)CCO`, the Potency result in assay [1], in [2], in assay [4], in assay [5], in [6] and in assay [7] was “inactive” each time. Also, the Potency entry (in assay [8]; in the assay with Aromatase (Homo sapiens)) was “inactive” each time. Further, the outcome in assay [3] and in [9] was inactive.
Regarding `CCCCCCCCCl`, the Potency result in [1], in [2], in assay [4], in assay [6], in assay [7] and in assay [8] was “inactive” in each case. For the same compound, in the assay with Aromatase (Homo sapiens), the Potency entry is “inactive”. Further, the compound was classed as inactive in [3] and in [9].
Take `O=S(=O)(c1ccc(Cl)cc1)c1cc(Cl)c(Cl)cc1Cl`: the Potency entry (in [1]; in assay [2]; in assay [4]; in assay [5]; in [6]; with Aromatase (Homo sapiens)) was “inactive” in each case. Also, the compound was called inactive in [3] and in [9]. The Potency in [8] was 48.6 µM (active).
Consider `Cc1cc(-c2cc(C)c(N)c(C)c2)cc(C)c1N`, for which the Potency entry in [1], in assay [2], in assay [4], in [5], in assay [6] and in assay [7] was “inactive” each time. Also, the Potency result (in [8]; with Aromatase (Homo sapiens)) was “inactive” throughout. In addition, the outcome in assay [3] and in [9] was inactive.
In the case of `O=C(O)c1ccccn1`, the Potency result in assay [1], in assay [2], in assay [4], in [5], in assay [6] and in assay [7] was “inactive” throughout. The Potency result (in assay [8]; with Aromatase (Homo sapiens)) was “inactive” in each case. For the same compound, the compound was classed as inactive in [3] and in assay [9].
`CN(N=O)c1ccccc1`: the Potency entry in assay [1], in assay [2], in [4], in assay [5], in assay [6] and in assay [7] was “inactive” in each case. In addition, the Potency result (in [8]; with Aromatase (Homo sapiens)) was “inactive” throughout. Besides, the compound was classed as inactive in assay [3] and in [9].
Take `CCOP(OCC)OCC`: the Potency result in [1], in assay [2], in [4], in assay [5], in [6] and in assay [7] was “inactive” in each case. For the same compound, the Potency result (in [8]; with Aromatase (Homo sapiens)) was “inactive” in each case. The compound was called inactive in assay [3] and in assay [9].
With `CCOC(=O)c1ccccc1C(=O)OCC`, the Potency entry in assay [1], in [2], in [4], in assay [5], in assay [6] and in [7] was “inactive” throughout. In addition, the Potency entry (in assay [8]; in the assay with Aromatase (Homo sapiens)) was “inactive” throughout. Moreover, the call in assay [3] and in [9] was inactive.
For the compound `COP(N)(=O)SC` (stereo unspecified), the Potency result in [1], in assay [4], in assay [5], in [6], in [7] and in [8] was “inactive” each time. In addition, in the assay with Aromatase (Homo sapiens), the Potency entry was “inactive”. The call in [3] and in assay [9] was inactive.
Consider `CCN(CC)c1ccccc1`, for which the Potency entry in assay [1], in assay [4], in assay [5], in assay [6], in assay [7] and in assay [8] was “inactive” in each case. Also, the Potency entry in the assay with Aromatase (Homo sapiens) was “inactive”. Besides, the compound was called inactive in assay [3] and in [9].
Turning to `CCNc1nc(NC(C)C)nc(SC)n1`, the Potency result (in assay [1]; in assay [2]; in assay [5]; with Aromatase (Homo sapiens)) was “inactive” throughout. Besides, the compound was classed as inactive in [3] and in assay [9].
For `Cn1cc(-c2ccccc2)c(=O)c(-c2cccc(C(F)(F)F)c2)c1`, the Potency entry in assay [1], in assay [4], in assay [5], in assay [6], in assay [7] and in assay [8] was “inactive” in each case. The Potency entry with Aromatase (Homo sapiens) is “inactive”. In addition, the result in assay [3] and in assay [9] was inactive.
With `CCC(C)(CC)c1cc(NC(=O)c2c(OC)cccc2OC)on1`, the Potency entry (in assay [1]; in assay [5]; with Aromatase (Homo sapiens)) was “inactive” in each case. The Potency in assay [2] is 54.6 µM (active). The result in assay [3] and in assay [9] was inactive.
Turning to `c1ccc(OP(Oc2ccccc2)Oc2ccccc2)cc1`, the Potency result in [1], in assay [4], in assay [5], in assay [6], in assay [7] and in [8] was “inactive” in each case. Moreover, the Potency entry with Aromatase (Homo sapiens) was “inactive”. Also, the compound was classed as inactive in assay [3] and in assay [9].
With `CC(C)(C)OOC(=O)c1ccccc1`, the Potency result (in [1]; in [2]; in assay [5]; with Aromatase (Homo sapiens)) was “inactive” each time. In addition, the call in assay [3] and in [9] was inactive.
Regarding `COC(=O)c1ccccc1N`, the Potency entry (in assay [1]; in [2]; in assay [5]; in the assay with Aromatase (Homo sapiens)) was “inactive” in each case. For the same compound, the result in assay [3] and in assay [9] was inactive.
Consider `c1ccc(-c2ccccc2)cc1`, for which the Potency result in assay [1], in assay [4], in assay [5], in assay [6], in [7] and in assay [8] was “inactive” in each case. Also, the Potency result with Aromatase (Homo sapiens) is “inactive”. Besides, the compound was classed as inactive in [3] and in assay [9].
For `CCCCCOC(=O)c1ccccc1C(=O)OCCCCC`, the Potency entry in assay [1], in assay [4], in [5], in assay [6], in assay [7] and in assay [8] was “inactive” in each case. For the same compound, the Potency entry with Aromatase (Homo sapiens) was “inactive”. Further, the compound was classed as inactive in [3] and in assay [9].
As for `CN(C)[C@@H]1C(=O)C(C(N)=O)=C(O)[C@@]2(O)C(=O)C3=C(O)c4c(O)cccc4[C@@](C)(O)[C@H]3C[C@@H]12`, the Potency entry (in [1]; in [2]; in assay [5]; with Aromatase (Homo sapiens)) was “inactive” throughout. The call in [3] and in assay [9] was inactive.
In the case of `Nc1c(Cl)c(Cl)nc(C(=O)O)c1Cl`, the Potency result in assay [1], in assay [4], in assay [5], in [6], in [7] and in [8] was “inactive” each time. In addition, the Potency entry with Aromatase (Homo sapiens) was “inactive”. Besides, the compound was called inactive in assay [3] and in [9].
